In PubChem BioAssay AID504332 (National Center for Advancing Translational Sciences (NCATS), 2011):
About 31,000 (8.9%) of roughly 350,000 compounds were called active. Roughly 15% stayed inconclusive and do not appear here. The call rests on the fitted dose curve; in most records, active means well fitted inhibition curve with a large enough effect; inconclusive means small, poorly fitted or top-dose-only effect; inactive means no such curve, though single readings can be large or run the other way. For the sample, actives were picked, then their nearest neighbours and some compounds at random.

Each molecule was assayed against Histone-lysine N-methyltransferase EHMT2 (Homo sapiens) (UniProt Q96KQ7) (assay: qHTS Assay for Inhibitors of Histone Lysine Methyltransferase G9a). Settings: G9a H3K9 monomethylation, AlphaScreen, 2 h; series mostly up to 59 µM; activity, negative = inhibition: at the top concentration.
Procedure, shortened: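 Readings reflect AlphaScreen signal from monomethyl-H3K9 antibody detection. HMT at 20 nM; substrate b-H3K9 500 nM; cofactor SAM 20 uM; 2 h RT reaction; compounds tested as titrations in qHTS with 15 min preincubation.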
Further: nearly all actives have a fitted effect of over 75% in size.
On the % scale 0 is the no-effect control and ±100 the full control effect; potency means the concentration at half of the fitted maximal effect.

Sequence of Histone-lysine N-methyltransferase EHMT2 (Homo sapiens) (Q96KQ7 913-1193 limits assumed): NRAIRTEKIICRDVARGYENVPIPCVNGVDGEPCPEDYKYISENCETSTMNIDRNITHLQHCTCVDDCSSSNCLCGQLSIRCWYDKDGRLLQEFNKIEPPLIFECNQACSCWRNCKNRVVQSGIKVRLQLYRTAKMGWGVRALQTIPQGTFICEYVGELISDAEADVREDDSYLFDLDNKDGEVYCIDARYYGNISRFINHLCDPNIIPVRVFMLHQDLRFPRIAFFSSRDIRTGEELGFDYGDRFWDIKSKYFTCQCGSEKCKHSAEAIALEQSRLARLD

SMILES	activity, negative = inhibition	Potency
N#Cc1c(NC(=O)c2ccc(N3CCOCC3)c([N+](=O)[O-])c2)sc2c1CCCC2	24.3% (inactive)	–
COc1ccc(C(=O)c2oc3ccccc3c2NC(=O)COc2cccc(C)c2)cc1	-4.56% (inactive)	–
Clc1ccc(CSc2nncn3c2cc2occc23)cc1	–	12.6 µM (active)
O=C(O)CCC(=O)N(Cc1cccs1)Cc1cccs1	–	50.1 µM (active)
CC(=O)Oc1cccc(N2C(=O)CC(Nc3ccc(N4CCOCC4)cc3)C2=O)c1 (configuration not stated)	-45.5% [at 12.7 µM] (inactive)	–
COc1ccc(CC(=O)N/N=C(\C)c2ccccn2)cc1	-5.58% (inactive)	–
COc1ccccc1-c1cc(C(F)(F)F)nc(S(=O)(=O)CCCC(=O)Nc2ccc(F)cc2F)n1	-1.07% (inactive)	–
Cc1ccc(/C=C2\SC(=S)N(CCC(=O)Nc3ccc(O)cc3)C2=O)cc1	9.57% [at 102 µM] (inactive)	–
CCOc1cccc2c1N[C@@H](c1ccc(C(=O)O)cc1)[C@H]1CC=C[C@@H]21	–	4.47 µM (active)
COc1ccc2ncc3c(-c4ccc(C)c(C)c4)nn(CC(=O)NC4CCCC4)c3c2c1	6.47% (inactive)	–
Cc1ccccc1NC(=O)Cc1nc(COC(=O)c2ccc(C(F)(F)F)cc2)cs1	5.04% [at 12.7 µM] (inactive)	–
CC(OC(=O)c1ccccc1NCCO)C(=O)Nc1ccnn1C(C)C (configuration not stated)	-12.9% [at 12.7 µM] (inactive)	–
O=C(CCSCc1cccc(F)c1)NCc1ccccc1	-6.15% (inactive)	–
COc1cccc(CNC(=O)Cn2c(=O)c3cccn3c3ccc(F)cc32)c1OC	10.8% (inactive)	–
CCOc1ccc(-n2c(SCC(=O)NCc3ccccc3)nc3n[nH]c(C)c3c2=N)cc1	37.3% (inactive)	–
Cc1cccc(-c2nc(Nc3ccc(O)cc3)c3ccccc3n2)c1	9.03% [at 12.7 µM] (inactive)	–
O=C(CN1CCSCC1)N/N=C/c1ccc(F)cc1F	–	15.8 µM (active)
CCN(CC)c1ccc2cc(C(N)=O)/c(=N\NC(=O)c3ccncc3)oc2c1	-44.1% [at 102 µM] (inactive)	–
C=CCn1c(SCC(=O)NC23CC4CC(CC(C4)C2)C3)nc(O)cc1=O	18.6% (inactive)	–
Cc1ccc(NC(=S)N2CCN(c3ncccn3)CC2)cc1C	31.3% (inactive)	–
COCCN(Cc1ccco1)C(=O)Cn1ncc2c([nH]c3ccccc32)c1=O	-4.69% (inactive)	–
CC(=O)Nc1ccc(C(=O)CSc2nc3ccc(C)cc3[nH]2)cc1	–	7.08 µM (active)
C=CCn1c(=S)sc2c(=O)[nH]c(C)nc21	-0.441% [at 102 µM] (inactive)	–
Cc1cc(C(=O)OC(C)C(=O)Nc2cccc(S(=O)(=O)N3CCOCC3)c2)c(C)o1 (configuration not stated)	-16.9% [at 102 µM] (inactive)	–
CC(=O)c1ccc(NC(=O)C(C)NCc2ccc(Cl)cc2)cc1 (configuration not stated)	7.53% [at 102 µM] (inactive)	–

SMILES	activity, negative = inhibition	Potency
CCNC(=O)c1cc2n(n1)CCCN(Cc1ccc(C)cc1)C2=O	-1.49% [at 12.7 µM] (inactive)	–
O=[N+]([O-])c1cc(Br)c(O)c(/C=N/Nc2nc3ccccc3s2)c1	115% [at 102 µM] (inactive)	–
COc1cc(C(=O)OCC(=O)N(CC(C)C)C2CCS(=O)(=O)C2)ccc1OCC(C)C (configuration not stated)	-31.5% [at 102 µM] (inactive)	–
Cc1ccccc1CSCCNC(=O)C1CCN(S(=O)(=O)Cc2ccccc2)CC1	-6.76% (inactive)	–
CCCn1c(=N)n(CC(O)COc2ccccc2OC)c2ccccc21 (configuration not stated)	0.0305% (inactive)	–
CN(CC(=O)Nc1c(Cl)cccc1Cl)C(=O)CC1OC(=O)c2ccccc21 (configuration not stated)	-2.24% (inactive)	–
COc1ccccc1C(=O)NC(CCSC)C(=O)N1CCN(C/C=C/c2ccccc2)CC1 (configuration not stated)	–	56.2 µM (active)
O=C1Nc2c(Br)cc(Br)cc2C1(O)N1CCOCC1 (configuration not stated)	5.27% [at 12.7 µM] (inactive)	–
CCOC(=O)Cn1c(=O)n(C2CCCCC2)c2nc(-c3cccc(OC)c3)nc(C(N)=O)c21	9.68% (inactive)	–
O=C(CN1C(=O)c2ccccc2C1=O)NCc1ccc(C(=O)O)cc1	18.2% [at 102 µM] (inactive)	–
COc1cccc(N2CC(NC(=O)/C=C\c3ccccc3)CC2=O)c1 (configuration not stated)	2.58% (inactive)	–
Cc1oc2ccc(O)c(CN3CCCCC3)c2c1C(=O)Nc1cccc(C(F)(F)F)c1	-4.04% (inactive)	–
CCOc1ccc(NC(=O)Cn2c(C)ccc(C#N)c2=O)cc1	5.45% (inactive)	–
Cc1ccc(-c2nn(CCC(=O)Nc3ccc(Cl)c(Cl)c3)c(=O)c3ccccc23)cc1	5.97% (inactive)	–
O=[N+]([O-])c1ccc(S(=O)(=O)Nc2cccc(-c3ccc(N4CCCC4)nn3)c2)cc1	–	10 µM (active)
Cc1ccc(C(=O)Nc2nnc(-c3cccs3)s2)cc1C	-1.27% [at 12.7 µM] (inactive)	–
Cc1cc(NC(=O)CSC2=NS(=O)(=O)c3cc(Cl)ccc3N2)no1	2.09% [at 102 µM] (inactive)	–
CCOCCn1ccc2c(OCC(=O)NCc3ccc(C)cc3)cccc2c1=O	-1.84% (inactive)	–
CC(C(=O)NC1CCCC1)N1CCN(S(=O)(=O)c2ccccc2Cl)CC1 (configuration not stated)	1.28% [at 0.501 µM] (inactive)	–
CS(=O)(=O)c1ccc(Cl)c(NC(=O)COC(=O)c2cccc(S(=O)(=O)N3CCCC3)c2)c1	–	56.2 µM (active)
COc1cccc(CN2CCNC(=O)C2CC(=O)N(C)CCc2ccccn2)c1 (configuration not stated)	–	44.7 µM (active)
O=C(NC1CC(=O)N(c2ccc(F)cc2)C1)c1ccc(S(=O)(=O)N2CCCC2)cc1 (configuration not stated)	-39.5% (inactive)	–
CCN(CC)S(=O)(=O)c1cc([N+](=O)[O-])ccc1NNC(=O)Nc1ccccc1	–	15.8 µM (active)
CCC1(C)CC(=O)c2c(ccc3oc(C(=O)Nc4ccc(C(C)=O)cc4)c(C)c23)O1 (configuration not stated)	1.06% (inactive)	–
Cc1cc(C)cc(NC(=S)NCc2ccc(F)cc2)c1	-8.23% (inactive)	–

SMILES	activity, negative = inhibition	Potency
CCCCn1c(N)c(N(CCC(C)C)C(=O)COC(=O)c2cccnc2OCC)c(=O)[nH]c1=O	10.4% (inactive)	–
O=C(CN1C(=O)c2cccc3cccc1c23)Nc1ccccc1	-0.544% [at 102 µM] (inactive)	–
COc1ccccc1/C=C/C(=O)NC(=S)N1CCOCC1	7.72% [at 102 µM] (inactive)	–
CC(Oc1ccccc1)C(=O)Nc1oc(-c2ccco2)c(-c2ccco2)c1C#N (configuration not stated)	–	28.2 µM (active)
Cc1ccc(/C([O-])=C(/C(=S)NCc2ccco2)[n+]2ccccc2)cc1[N+](=O)[O-]	–	39.8 µM (active)
CN1C(=O)CC(c2ccccc2)C1=O (configuration not stated)	4.29% (inactive)	–
CN(Cc1ccccc1)Cc1ccccc1F	–	8.91 µM (active)
CCOC(=O)c1cc(C(C)C)sc1NC(=O)COC(=O)c1nccnc1N	-18.5% [at 0.501 µM] (inactive)	–
O=C(CN1C(=O)c2cccc3cccc(c23)C1=O)N1CCCCC1	17.3% (inactive)	–
Cc1cccc(C)c1NC(=O)C1(C)c2cccc[n+]2CC(=O)N1Cc1cccs1 (configuration not stated)	–	14.1 µM (active)
COc1ccc(-n2nc3c(c2NC(=O)c2ccc(N4C(=O)CCC4=O)cc2)CSC3)cc1	20.2% [at 102 µM] (inactive)	–
CCCc1nc2ccccc2c(C(=O)OCC(=O)c2ccc3c(c2)NC(=O)CO3)c1CC	16.7% [at 12.7 µM] (inactive)	–
Cn1c(=O)c2c(n3c4ccccc4nc13)NC(=O)CC2c1cccc(Cl)c1 (configuration not stated)	-19.9% (inactive)	–
Cc1nn(CC(=O)N/N=C/c2ccc(F)cc2)c(C)c1[N+](=O)[O-]	-0.915% [at 102 µM] (inactive)	–
Cc1[nH]n(-c2cccc(Cl)c2)c(=O)c1-c1ccc(Cl)cc1	-39% (inactive)	–
CCN(Cc1ccccc1)Cc1c(O)ccc2c(=O)c(-c3ccc(Cl)cc3Cl)coc12	-2.39% (inactive)	–
CCOc1cccc(CNC(=O)c2ccc(N3CCCC3)c(NC(=O)Nc3ccccc3CC)c2)c1	-4.88% (inactive)	–
CC(=O)Nc1c2c(nn1-c1cccc(C)c1)CSC2	7.68% (inactive)	–
CCOC(=O)C1CCN(C(=O)CSc2c3c(nc4ccc(Cl)cc24)CCCC3)CC1	2.68% (inactive)	–
Nc1nonc1-n1nnc(C(=O)N/N=C/c2c[nH]c3ccccc23)c1-c1ccccc1	96.6% [at 102 µM] (inactive)	–
COc1ccccc1C(=O)NC(CCSC)C(=O)N1CCN(C(C)=O)CC1 (configuration not stated)	8.08% [at 12.7 µM] (inactive)	–
CCc1cccc(-n2nnc(-c3nsc(NC(=O)c4ccc(C)cc4)n3)c2C)c1	-0.566% (inactive)	–
NC(=S)c1ccc(C(N)=S)o1	–	44.7 µM (active)
O=C(CC1SC(N2CCCC2)=NC1=O)Nc1ccc(C(=O)NCCc2ccc(F)cc2)cc1 (configuration not stated)	9.67% [at 0.501 µM] (inactive)	–
O=C(O)CCc1nc2cc(Cl)ccc2n(Cc2ccccc2)c1=O	–	50.1 µM (active)

SMILES	activity, negative = inhibition	Potency
O=C1CC(c2nnc(Cc3ccc(Cl)cc3)o2)CN1c1ccccc1 (configuration not stated)	-40.5% (inactive)	–
Cc1ccc(Cn2c(C)c3cnn(CC(=O)NCc4ccccc4)c(=O)c3c2C)cc1	-9.83% (inactive)	–
Cc1c(C(=O)N(C)C)sc2c1c(=O)n(-c1ccc(F)cc1)c(=O)n2CC(=O)N(C)c1ccccc1	1.6% (inactive)	–
CSc1ccccc1C(=O)OCC(=O)N1CCN(C(C)=O)CC1	-3.84% [at 12.7 µM] (inactive)	–
COC(=O)N1CCC2(CCCN(Cc3ccccc3OC)C2)CC1	2.95% [at 12.7 µM] (inactive)	–
O=C(CN1CCCCCC1)Nc1ccc(Br)cc1[N+](=O)[O-]	–	35.5 µM (active)
CC(CCN1CCN=C1N(C)C)c1ccccc1 (configuration not stated)	11.1% [at 2.33 µM] (inactive)	–
CN(CC(=O)NC(=O)Nc1ccccc1F)Cc1ccccc1	2.2% [at 0.501 µM] (inactive)	–
CCn1c(=O)c2cc(C(=O)NCCc3ccc(Cl)cc3)sc2c2ccccc21	-24.9% (inactive)	–
CC1(c2ccc3ccccc3c2)NC(=O)NC1=O (configuration not stated)	-3.89% [at 102 µM] (inactive)	–
O=C(N/N=C\c1ccc(Br)cc1)c1ccc(Cn2cccn2)o1	12.6% (inactive)	–
CSc1nnc(-c2ccncc2)n1CCCN1CCCC1=O	–	50.1 µM (active)
Cc1ccnc(N2C(=O)c3ccccc3C2Nc2ccc3c(c2)OCCO3)c1 (configuration not stated)	–	79.4 µM (active)
COc1ccccc1NC(=O)CSc1oc(-c2ccco2)nc1S(=O)(=O)c1ccc(Br)cc1	-46% (inactive)	–
COc1cc2c(C(=O)N(C)c3cc(Cl)ccc3OC)cn(C)c(=O)c2cc1OC	23.4% [at 102 µM] (inactive)	–
Cc1c(CN2CCCCC2)c(O)n(CCO)c(=O)c1C#N	–	50.1 µM (active)
CC1CC1C(=O)OCC(=O)Nc1cccc(F)c1 (configuration not stated)	17.7% [at 2.33 µM] (inactive)	–
Cn1c(-c2ccc(F)cc2)cc2onc(-c3ccccc3Cl)c2c1=O	20.7% [at 2.33 µM] (inactive)	–
O=C(Nc1nc(-c2ccco2)c(-c2ccco2)s1)c1ccco1	16.3% [at 2.33 µM] (inactive)	–
Cc1ccc(C)c(N2CCN(C(=O)Cc3c(C(=O)O)c(C)cn3C)CC2)c1	7.18% (inactive)	–
CCOC(=O)Cn1c(CN(Cc2ccccc2)Cc2ccccc2)nc2c1c(=O)[nH]c(=O)n2C	37.9% (inactive)	–
Cc1cccc(C(=O)NCCCN2CCCC2=O)c1	16.7% [at 102 µM] (inactive)	–
